High-throughput results deposited in PubChem BioAssay by several laboratories.
Cdc25B inh: human M-phase inducer phosphatase 2 inhibition; recombinant Cdc25B, OMFP fluorescence Ex485/Em525; P30305; inhibition, %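 (compounds tested at 10 µM final in the well)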; AID 368; actives 0.1% (n = 65,000); in the data active = inhibition above about 50%
Hsp90 block: displaces geldanamycin probe from tumor Hsp90; P07900; NCI-N417 lysate Hsp90, Cy3B-geldanamycin FP displacement; inhibition, % at 30 µM; actives 0.35% (n = 64,000);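 active = inhibition above 50%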;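 note: 0% = tracer plus lysate wells and 100% = tracer alone without lysate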
BAP1 block: human BAP1 deubiquitinase inhibition | AID 436 | recombinant BAP1, Ub-AMC hydrolysis fluorescence kinetic; stronger effect = lower value | calls only at 20 µM | actives 0.48% (n = 72,000) | Q92560;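 active = activity remaining at or below 50% of control, provided the compound also passes the data quality filters; inactive = the rest, including low values that fail the filters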;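 note: 100% = DMSO wells rate and 0% = substrate alone blank rate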
MKP-1 inh: blocks human MKP-1 phosphatase activity; P28562; recombinant MKP-1, OMFP hydrolysis fluorescence; inhibition, %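 (compounds tested at a single concentration somewhere between 10 and 100 µM)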; actives 0.15% (n = 65,000); AID 374;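 active = inhibition above about 50%, limit read from the data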;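 note: 0% = DMSO max control wells and 100% = wells with enzyme stopped by NaOH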
Target sequence (P28562 whole entry, looked up): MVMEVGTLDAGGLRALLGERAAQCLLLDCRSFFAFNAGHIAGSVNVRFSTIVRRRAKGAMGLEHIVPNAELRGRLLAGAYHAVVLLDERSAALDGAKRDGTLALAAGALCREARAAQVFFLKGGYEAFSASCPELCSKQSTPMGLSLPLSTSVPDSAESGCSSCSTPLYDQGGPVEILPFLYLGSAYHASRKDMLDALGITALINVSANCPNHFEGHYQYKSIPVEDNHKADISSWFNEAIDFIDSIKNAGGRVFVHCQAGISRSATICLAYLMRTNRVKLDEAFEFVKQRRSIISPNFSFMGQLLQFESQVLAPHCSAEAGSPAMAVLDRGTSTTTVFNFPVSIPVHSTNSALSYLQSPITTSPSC
HePTP inh: blocks human HePTP tyrosine phosphatase; P35236; recombinant HePTP phosphatase activity, OD absorbance; inhibition, % at 20 µM; actives 0.64% (n = 110,000); AID 521; in the data active = inhibition above about 50%;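 note: plate controls were vehicle for no effect and reference inhibitor for full effect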
Target sequence (P35236 whole entry, looked up): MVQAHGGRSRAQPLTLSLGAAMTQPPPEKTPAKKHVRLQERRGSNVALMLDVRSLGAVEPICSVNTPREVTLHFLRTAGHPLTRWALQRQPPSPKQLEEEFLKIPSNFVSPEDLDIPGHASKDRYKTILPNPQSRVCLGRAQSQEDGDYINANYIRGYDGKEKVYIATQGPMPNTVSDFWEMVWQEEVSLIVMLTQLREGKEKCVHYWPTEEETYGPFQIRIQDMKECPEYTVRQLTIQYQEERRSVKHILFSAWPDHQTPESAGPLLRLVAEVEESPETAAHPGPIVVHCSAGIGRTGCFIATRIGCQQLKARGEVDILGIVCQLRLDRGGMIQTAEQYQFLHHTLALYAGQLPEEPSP
Starred values were filed as active, the others as inactive; i = inactive; nt = not tested or not shown. Shown are actives, neighbours in structure and some others; about 1.1% of the full set was active somewhere.

SMILES | Cdc25B inh | Hsp90 block | BAP1 block | MKP-1 inh | HePTP inh
CCOC(=O)C1=C(O)/C(=C/c2cc(C)n(-c3ccc(C)cc3C)c2C)N=C1C | nt | nt | nt | nt | 10
Cc1ccc(C)n1-c1ccc(OCC(=O)O)cc1 | nt | nt | i | nt | 104*
CCCCCCCCNc1nc(OC)nc(OC)n1 | nt | nt | nt | nt | 68*
O=C(/C=C/c1cccc([N+](=O)[O-])c1)Nc1ccc2nn(-c3ccccc3)nc2c1 | nt | nt | nt | nt | 102*
CC1(C)CC(=O)C2=C(C1)c1c(ccc3ccccc13)NC2c1ccccc1[N+](=O)[O-] (stereo unspecified) | nt | nt | nt | nt | 6
Cc1cccc(NC(=O)c2sc3nc(-c4ccccc4)cn3c2C)n1 | -27 | -5 | i | 26 | nt
Cc1ccnc(NC(=O)CCCOc2ccc(Cl)cc2Cl)c1 | nt | nt | nt | nt | 2
CC(=O)NC1=NC(=O)/C(=C/c2cc(C)n(-c3ccc(C(=O)O)cc3)c2C)S1 | nt | nt | nt | nt | 61*
CS(=O)(=O)N(CC(=O)Nc1ccc2c(c1)OCO2)Cc1ccc(Cl)cc1 | -12 | 35 | i | 5 | 2
O=C1NC(=O)C(=Cc2ccc(Cl)c([N+](=O)[O-])c2)C(=O)N1 | nt | nt | nt | nt | 96*
Cc1ccc(/C(N)=N/OC(=O)COc2ccc(Br)cc2)cc1 | nt | nt | nt | nt | -6
CC1=CC(C)(C)Nc2ccc(C)cc21 | 5 | 4 | nt | -5 | -11
C/C(C=NN1CCN(Cc2ccccc2)CC1)=C\c1ccccc1 | nt | nt | nt | nt | 5
O=c1[nH]cnc2[nH]ncc12 | -3 | 0 | i | 74* | nt
OCCN(CCO)c1nc(N2CCCCC2)c2nc(N(CCO)CCO)nc(N3CCCCC3)c2n1 | -11 | 61* | i | 6 | -6
O=C(O)c1cc(-c2ccc(/C=C/c3cc(C(F)(F)F)[nH]c(=O)n3)o2)ccc1Cl | nt | nt | nt | nt | 65*
COc1ccccc1C1NC(=O)NC(C)=C1C(=O)OC(C)C (stereo unspecified) | nt | nt | i | nt | nt
N#C/C(=C(/O)CN1C(=O)c2ccccc2C1=O)c1nc2ccccc2[nH]1 | -8 | -2 | i | 9 | 5
O=C(/C=C/c1ccco1)NCCCCNC(=O)/C=C/c1ccco1 | nt | nt | nt | nt | 103*
O=C(NC1=NCCS1)c1ccc(OCC2CCCO2)cc1 (stereo unspecified) | 55* | 1 | i | 1 | -11
Cn1c2ccccc2c2nnc(SCC(=O)NCc3ccco3)nc21 | nt | nt | nt | nt | 104*
O=C(COc1ccc(Cl)cc1Br)NCc1ccco1 | nt | nt | nt | nt | 9
CCOc1ccc(NC(=S)NC(NC(=O)c2ccccc2Cl)C(Cl)(Cl)Cl)cc1 (stereo unspecified) | nt | nt | nt | nt | 6
CCOc1ccccc1NC(=O)CN(c1ccc(OC)cc1)S(=O)(=O)c1ccccc1 | nt | nt | nt | nt | -9
Cc1cc2c(cc1C)CN(c1cccc(C(=O)N/N=C/c3ccc(O)c(O)c3)c1)C2 | nt | nt | nt | nt | 6
SMILES | Cdc25B inh | Hsp90 block | BAP1 block | MKP-1 inh | HePTP inh
CCNc1ccc2noc3c2c1C(=O)c1ccccc1-3 | nt | nt | nt | nt | 3
CCOC(=O)c1c(C)sc(Sc2ccc(Cl)cc2[N+](=O)[O-])c1OC | nt | nt | nt | nt | 102*
COc1ccc(-c2c(C)n([O-])c3c([n+]2=O)CCC3)cc1 | nt | nt | nt | nt | 104*
O=C(CSc1nnc(Cc2cc(=O)[nH]c(=O)[nH]2)n1-c1ccccc1)NCC1CCCO1 (stereo unspecified) | 5 | 89* | i | 0 | 4
CN(C)c1nc(N2CCCCC2)nc(N2CCCCC2)n1 | -4 | 2 | i | 9 | 4
O=c1/c(=C\c2cn[nH]c2-c2ccccc2)sc2nc3ccccc3n12 | nt | nt | nt | nt | 50*
CC(C)(C)c1csc(NC(=O)COc2ccc(F)cc2)n1 | nt | nt | nt | nt | 6
CC(=O)Nc1ccc2c(c1)C1C=CCC1C(C(=O)O)N2 (stereo unspecified) | nt | nt | nt | nt | 80*
CCC(C)NCCNc1cc(OC)cc2cccnc12 (stereo unspecified) | nt | 127* | nt | nt | nt
Cc1cc(C)cc(N2C(=O)NC(=O)/C(=C\c3ccc([N+](=O)[O-])o3)C2=O)c1 | nt | nt | nt | nt | 84*
O=C1/C(=C/c2cn(-c3ccccc3)nc2-c2cccs2)SC(=S)N1Cc1ccccc1 | nt | nt | nt | nt | 0
Cc1nc2c(C(=O)NCc3ccc4c(c3)OCO4)c[nH]n2c(=O)c1Cl | -8 | 0 | i | 38 | 0
CC(=O)Nc1ccc(NS(=O)(=O)c2c(C)cc(C)cc2C)cc1 | nt | nt | nt | nt | 101*
Cc1ccc(S(=O)(=O)/N=C2\C=C(n3cnc4ccccc43)C(=O)c3ccccc32)cc1 | nt | nt | nt | nt | 85*
CCn1cc(C(=O)NCc2ccccn2)c(=O)c2cc(S(=O)(=O)N3CCCCC3)ccc21 | -2 | 65* | i | 33 | 4
COc1ccc2cc(CN(CCc3ccccc3)Cc3nnnn3Cc3ccco3)c(=O)[nH]c2c1 | -32 | -8 | nt | 31 | 8
O=C(Nc1ccc2oc(-c3ccccc3F)nc2c1)c1cccc([N+](=O)[O-])c1 | nt | nt | nt | nt | 99*
CC(C(=O)NN)C1=NC(C)(C)Cc2ccccc21 (stereo unspecified) | nt | nt | nt | nt | 54*
O=C(Nc1ccc2nn(-c3ccc(F)cc3)nc2c1)c1cccc(Br)c1 | nt | nt | nt | nt | 57*
Cc1ccc(C(=O)NC(NC(=S)Nc2cc(C)ccc2C)C(Cl)(Cl)Cl)cc1 (stereo unspecified) | nt | nt | nt | nt | 75*
CC(=O)Nc1c(C)ccc2c1C(C)CC21CCCC1 (stereo unspecified) | nt | nt | nt | nt | 104*
Cc1c(-c2ccccc2)[n+](=O)c2c(n1[O-])CCCCC2 | nt | nt | nt | nt | -5
Cn1cc(/C=C/c2nc3ccccc3c(=O)n2Cc2ccccc2)c2ccccc21 | nt | nt | nt | nt | 104*
COc1ccc(CN2CCN(S(=O)(=O)c3ccc(C)cc3)CC2)cc1 | nt | nt | nt | nt | 4
CCOC(=O)C1=C(O)/C(=C/c2cccc(Br)c2)SC1=Nc1ccc([N+](=O)[O-])cc1 | nt | nt | nt | nt | 11
SMILES | Cdc25B inh | Hsp90 block | BAP1 block | MKP-1 inh | HePTP inh
Cc1nn(Cc2ccccc2)c(C)c1NC(=O)CSc1nc2sc3c(c2c(=O)n1C)CCC3 | -6 | -6 | i | 50* | 2
Cc1cccc(NC(=O)c2cnccn2)c1 | nt | nt | nt | nt | 60*
COc1cc(/C=N\N2CCN(Cc3ccc(C)cc3)CC2)cc(Br)c1O | nt | nt | nt | nt | 77*
Cc1nonc1NC1(O)C(=O)c2ccccc2C1=O | nt | nt | nt | nt | 2
O=C(CC1S/C(=N\N=C\c2cccs2)NC1=O)Nc1ccc(C(=O)O)cc1 (stereo unspecified) | nt | nt | nt | nt | 90*
CC(C)(C)c1ccc(S(=O)(=O)NNc2ccccc2)cc1 | nt | nt | nt | nt | 101*
O=C1SC(SCc2ccccc2)=N/C1=C\c1ccco1 | 4 | -12 | nt | 7 | -2
O=C(Nc1ccccc1C(=O)O)c1cccc(N2C(=O)c3ccccc3C2=O)c1 | nt | nt | nt | nt | 10
C=CCn1c(NC(=O)c2ccccc2)c(C#N)c2nc3ccccc3nc21 | 25 | 63* | i | 36 | 10
Oc1ccc(C2CNCCc3c2cc(O)c(O)c3Cl)cc1 (stereo unspecified) | nt | 75* | i | nt | nt
Nc1nc2ccccc2n1/N=C/c1ccc([N+](=O)[O-])cc1 | nt | nt | nt | nt | 15
Cc1ccc(C)n1-c1ccccc1C(=O)O | nt | nt | nt | nt | 104*
CCCCCCCNc1nc(OC)nc(N2CCCCC2)n1 | nt | nt | nt | nt | -10
CC(C)N=c1cc2n(-c3ccc(Cl)cc3)c3ccccc3nc-2cc1Nc1ccc(Cl)cc1 | -5 | 98* | nt | -12 | 7
CCOC(=O)C(C(C)=O)c1cc(NS(=O)(=O)c2ccc(C)cc2)c2ccccc2c1NS(=O)(=O)c1ccc(C)cc1 (stereo unspecified) | nt | nt | nt | nt | 50
N#C/C(=C\c1ccc(O)c(O)c1)C(=O)NCCc1ccccc1 | nt | 83* | i | nt | nt
CC(=O)c1ccc(-n2c(C)ccc2C)cc1 | nt | nt | nt | nt | 0
COc1ccc(NC(=O)c2nc[nH]c2C(=O)Nc2ccc(OC)cc2)cc1 | nt | nt | nt | nt | 0
COC(=O)c1c2nc3ccccc3sc-2cc(=O)c1N | nt | nt | nt | nt | 68*
